Source: PubChem (National Center for Advancing Translational Sciences (NCATS))
Vaccinia mCherry – qHTS for Stage-Specific Inhibitors of Vaccinia Orthopoxvirus: mCherry Reporter Primary qHTS. Vaccinia virus mCherry reporter infection, fluorescence. Potency, µM (series often up to 36.5 µM), inactives show at the top dose activity change, negative = inhibition, actives largely listed as inhibitors. actives 0.63% (n = 310,000); calls by dose curve; tested in A549 cells; note: nearly all actives have a fitted effect of over 35% in size
Pf growth 96h – Primary qHTS for delayed death inhibitors of the malarial parasite plastid, 96 hour incubation; P. falciparum luciferase reporter growth, 96 h; actives 6.9% (n = 320,000); Potency, µM (doses to about 28.7 µM), for inactives: at the highest dose activity change, negative = inhibition, usual class: inhibitors
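Plates of compound plus infected erythrocytes (2% hematocrit, 0.05% parasitemia final) incubate 96 hours, 37 C, 5% CO2. Detection reagent added; reduced luminescence from the parasites' luciferase reporter flags inhibition.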
AMA1 RON2 block – qHTS for Inhibitors of AMA1-RON; Towards Development of Antimalarial Drug Lead: Primary Screen | Plasmodium falciparum AMA1 (3D7) - RON2 peptide interaction | AlphaScreen AMA1-biotinylated RON2 peptide binding | Potency, µM (top dose mostly 58.2 µM), inactives show at the highest dose activity change, negative = inhibition, hits mostly inhibitors | actives 0.2% (n = 360,000) | AID 720542, 2013;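 note: 0% = vehicle wells and -100% = peptide control; nearly all actives have a fitted effect of over 45% in size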
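AMA1 (3D7) with his tag at 25 nM final met compounds first, then biotinylated RON2 peptide at 25 nM; detection used donor plus acceptor beads, 10 µg/mL apiece, read by AlphaScreen after 30 min at room temperature.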
VACV Venus inh – qHTS for Stage-Specific Inhibitors of Vaccinia Orthopoxvirus: Venus Reporter Primary qHTS; Vaccinia virus Venus reporter expression, fluorescence; Potency, µM (highest dose often 36.5 µM), for inactives: at the highest dose activity change, negative = inhibition, usual class: inhibitors; actives 0.46% (n = 330,000); calls by dose curve; tested in A549 cells; note: nearly all actives have a fitted effect of over 30% in size
Pf growth 48h – Primary qHTS for delayed death inhibitors of the malarial parasite plastid, 48 hour incubation. actives 5.9% (n = 310,000). P. falciparum luciferase growth in erythrocytes, 48 h. Potency, µM (doses to about 28.7 µM), without a hit: at the top dose activity change, negative = inhibition, actives largely listed as inhibitors
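Here the parasites carry a stable luciferase gene and grow inside erythrocytes in Albumax-based RPMI medium with compound for one erythrocytic cycle. Activity is scored as loss of luminescent signal.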
* = called active by the depositor; i = inactive; u = inconclusive; x = not tested or not shown; [ ] = dose if it differs, or a comment. Compounds with a hit are over-represented: about 8.7% of the library has one in this group of screens. Unless noted, calls come from the whole dose curve; as a rule, active = well fitted curve in the direction sought with a large enough effect; inconclusive = small, poorly fitted or top-dose-only effect, or another doubt; inactive = no such curve, though single readings can be large; an effect the other way counts as inactive or inconclusive. Unless noted, % is set by controls: 0 for no effect and ±100 for the full control effect; potency is the fitted concentration of half-maximal effect.

SMILES | Vaccinia mCherry | Pf growth 96h | AMA1 RON2 block | VACV Venus inh | Pf growth 48h
COc1cccc(/C=N/NC(=O)c2ccc([N+](=O)[O-])cc2Cl)c1O | 11.2µM* | 27.4% | 57.1% | u | u
O=C(Nc1ccncc1)Nc1ccc(F)cc1F | -17.5% | 34.8% | 6.6% | -12.4% | 9.28µM*
O=C(NCC1CCCO1)C(c1cccs1)N(Cc1ccccc1Cl)C(=O)c1ccc(-c2ccccc2)[nH]1 (stereo unspecified) | -13.9% | 18.6% | -18.7% | u | 5.22µM*
CCCCCCCn1c(NC(=O)CC)nc2ccccc21 | -12.8% | 0.928µM* | 83.3% | -14.4% | 1.85µM*
COc1ccc(OC)c(/C=C/c2sc3ccccc3[n+]2C)c1 | 28.3% | x | x | -7.7% | x
CCN(CC)CCCNC(=O)c1sc2nc(-c3ccc(F)cc3)cn2c1C | x | 13.1µM* | -0.5% | x | x
CC(C)(C)n1nc2c(c1NC(=O)Cc1ccc(F)cc1)CSC2 | -10.3% | 10.4µM* | -6.4% | -2.2% | x
COc1ccc(OC)c(C2CC(=O)N3CN(c4cccc(Cl)c4)CSC3=C2C#N)c1 (stereo unspecified) | i | 7.38µM* | -7.0% | -10.0% | x
Cc1nc2ccccc2c(C)c1CC(=O)N(CC(C)C)c1c(N)n(Cc2ccccc2)c(=O)[nH]c1=O | -23.6% | 11.7µM* | -11.4% | -14.6% | u
Cc1ccc(SCCNC(=S)Nc2cc(C)cc(C)c2)cc1 | x | u | -1.1% | -21.6% | x
COc1ccc(-n2cc(-c3ccccc3)nc2SC)cc1 | x | 3.8% | -0.8% | x | 55.8%
CCOCCc1nn2c(=O)cc(COC(=O)CNC(=O)c3ccc(F)cc3)nc2s1 | -3.7% | x | x | 3.6% | x
S=C(Nc1ccc(Cl)c(Cl)c1)NC1CCN(Cc2ccccc2)CC1 | x | u | -8.4% | 14.1µM* | 4.15µM*
CN(C)C1=NC[C@H](Cc2ccccc2)N1CC1CCCC1 | -10.6% | u | 23.1% | -13.4% | u
CCN(CC)CCN(C(=O)c1ccco1)c1nc2c(C)cccc2s1 | -12.8% | x | x | -3.1% | x
CS(=O)(=O)N1CCc2cc(-c3csc(NC(=O)Cc4cccs4)n3)ccc21 | u | 97.1% | -11.1% | u | -23.2%
Fc1ccc2c(c1)C1C=CCC1C(c1cc3c(cc1Br)OCO3)N2 (stereo unspecified) | x | 4.3% | -19.1% | x | 5.22µM*
COc1cc(-c2nc3ccc(N4CCN(C)CC4)cc3[nH]2)cc(OC)c1OC | -12.9% | 3.7µM* | -6.1% | -8.3% | 9.28µM*
Cc1cc(=O)n2nc(N(C)CC(=O)NCc3ccc(Cl)cc3)sc2n1 | -7.6% | x | x | -3.3% | x
Cc1csc2nc(COC(=O)c3ccc(NC(=O)C(C)Oc4ccccc4)cc3)cc(=O)n12 (stereo unspecified) | -0.3% | x | x | -16.8% | x
CCOC(=O)c1ccc(NC(=O)C(CC)Sc2nc3ncccc3o2)cc1 (stereo unspecified) | -12.4% | x | x | -2.7% | x
COc1ccc(-c2cc(C(F)(F)F)c(C#N)c(SCC(=O)Nc3ccc(F)cc3)n2)cc1 | -5.3% | x | x | 1.0% | x
COC(=O)c1sccc1S(=O)(=O)N(CC(=O)NCc1ccc(C)cc1)c1ccc(C)c(C)c1 | -5.9% | x | x | -5.8% | x
O=C(NCc1ccccc1F)c1cc2ccccn2n1 | 0.7% | x | x | -8.6% | x
COc1ccc(NC(=O)CSc2ccc(-c3sc(C)nc3C)nn2)cc1 | -14.2% | 13.1µM* | 1.6% | -5.1% | -15.0%
SMILES | Vaccinia mCherry | Pf growth 96h | AMA1 RON2 block | VACV Venus inh | Pf growth 48h
CC1=C(C(=O)Nc2ccc(C)cc2C)C(c2ccc(C(C)C)cc2)n2nc(C(F)(F)F)nc2N1 (stereo unspecified) | -26.1%[7.34 µM] | x | x | -8.9%[7.34 µM] | x
COc1ccc(NCc2ccccc2-c2nnc(-c3ccccc3)o2)cc1Cl | -6.4% | x | x | -5.1% | x
O=C(CN(Cc1ccc2c(c1)OCO2)C(=O)CNS(=O)(=O)c1ccccc1)NCc1ccco1 | x | 2.33µM* | 0.8% | -8.9% | 20.1%
Cc1ccc(N2C(=O)CC(N(CCc3ccccc3)C(=S)Nc3ccc(N(C)C)cc3)C2=O)cc1 (stereo unspecified) | u | u | -5.3% | u | 11.7µM*
COc1cccc(-c2nn(-c3ccccc3)cc2CN(C)C(C)c2ccncn2)c1 (stereo unspecified) | -23.5% | u | 22.3% | -28.7% | u
CCOC(=O)c1c(-c2ccccc2)csc1NC(=O)C(C)NCc1ccco1 (stereo unspecified) | -1.6% | 13.1µM* | -26.1% | -16.4% | u
CCCCOc1ccc(Cn2c(=O)sc3ccccc32)cc1OC | -11.9% | x | x | -17.0% | x
CCOc1ccc(Cl)cc1CNCCCSc1ncccn1 | x | 13.1µM* | -1.5% | x | 27.1%
C=CCc1cc(Cl)ccc1OCCOCCNC(C)(C)C | i | 2.7% | 3.3% | -18.6% | 13.1µM*
O=C(/C=C/c1ccc(Cl)cc1Cl)c1ccc[nH]1 | x | 3.6% | 14.6% | x | -17.2%
C/C(=N\NC(=S)Nc1ccc(F)cc1)C1CC1 | i | 11.7µM* | 56.0% | -0.4% | u
CN1CCN(C(=O)c2ccc3c(c2)N(Cc2ccc(C(F)(F)F)cc2)C(=O)c2ccccc2S3)CC1 | -28.0% | x | x | u | x
Cc1cc(Nc2ccccc2)nc2cc(O)ccc12 | -21.2% | -28.4% | 0.7% | -10.4% | 0.329µM*
Clc1ccc(-c2nnc(-c3ccccc3)c(-c3ccccc3)n2)cc1 | -0.3% | u | -28.7% | -7.2% | u
FC(F)Sc1ccc(-n2cc(-c3ccccc3)[n+]3c2CCC3)cc1 | -9.5% | 0.657µM* | 10.4% | -13.0% | 1.17µM*
COc1cccc(CNC(=O)CNC(=S)N(Cc2ccccc2)Cc2ccccc2F)c1 | -6.8% | 0.7% | -3.6% | -7.2% | 11.7µM*
Cc1ccc2c(c1)nnn2C1CCN(CC(=O)N2c3ccccc3CC2C)CC1 (stereo unspecified) | -7.6% | -7.1% | -2.4% | -16.3% | u
C/C(CCN1CCCCc2nc(C)c(C)cc21)=N\OC[C@@H](O)[C@H]1O[C@@H]2OC(C)(C)O[C@@H]2[C@H]1O | x | -24.0% | x | x | 6.2%
O=C1c2[nH]nc(-c3ccccc3O)c2C(c2ccccc2)N1Cc1ccco1 (stereo unspecified) | -23.7% | u | 50.5% | u | 11.7µM*
CCN(CC)CCCN(Cc1cc2cc(OC)ccc2[nH]c1=O)C(=O)Nc1ccc(F)cc1 | x | -16.1%[5.75 µM] | 3.8% | -6.9% | x
CCOc1ccccc1Nc1nc(-c2sc(NC(=O)c3ccc([N+](=O)[O-])cc3)nc2C)cs1 | x | u | x | x | 3.29µM*
CCN1C(=O)C(CC(=O)Nc2ccc(OC)cc2)N(CCN2CCOCC2)C1=S (stereo unspecified) | x | 7.2% | -3.4% | x | -15.9%
COc1cccc(NC(=O)CSc2nnc(NC(=O)C3CCC3)s2)c1 | -11.0% | 2.3% | -14.9% | 6.7% | 9.0%
C[n+]1cc(-c2ccccc2)n2c1CCCCC2 | x | 1.65µM* | 3.0% | x | u
